Where “and” joins values, the source holds several entries; their conditions need not be identical. Equal values may be shown once. Results filed as inconclusive are left out. Where a call stands in place of a potency, no number is given. Calls of active or inactive are those of the source. The call rests on the fitted dose curve; in most records, active means well fitted cell-killing curve with a large enough effect in the repeat runs; inconclusive means weak or mixed curves, or effect the other way; inactive means flat fitted curve, though single readings scatter.
Assay: qHTS RealTime-Glo MT Cell Viability Assay in HepG2 cells - 40 hour (AID 1224870); further: nearly all actives have a fitted effect of over 50% in size
Details: RealTime-Glo luminescence; series mostly up to 76.8 µM
Text: National Center for Advancing Translational Sciences [NCATS]
NIH Chemical Genomics Center [NCGC]
U.S. Environmental Protection Agency [EPA]
National Institutes of Environmental Health Sciences [NIEHS]
National Toxicology Program [NTP]
U.S. Food and Drug Administration [FDA]
Measure of cell viability is critical in the cell-base assay. Analysis of cell viability is necessary for the characterization of cell responses to cytotoxic drugs and environmental stress. A RealTime-Glo MT Cell Viability Assay to monitor cell viability in real time of continues cell culture during 40 hours of compound treatment was used to screen Tox21 10K library compounds in HepG2 cells. The RealTime-Glo MT Cell Viability Assay is a nonlytic, homogeneous, bioluminescent method to measure cell viability in real time using a simple, plate-based method. The assay involves adding NanoLuc luciferase and a cell-permeant prosubstrate to cells in culture. Viable cells reduce the proprietary prosubstrate to generate a substrate for NanoLuc luciferase. This substrate diffuses from cells into the surrounding culture medium, where it is rapidly used by the NanoLuc Enzyme to produce a luminescent signal. The signal correlates with the number of viable cells, making the assay well suited for cytotoxicity studies.
Tox21 Assay Protocol Summary:
The mixture of HepG2 cell suspension and reagents were dispensed at 600cells/6 ul/well in 1536-well tissue culture treated black solid bottom plates using a Multidrop dispenser. After the assay plates were incubated at a 37 C/5% CO2 incubator for 5 hours, 23 nL of compounds dissolved in DMSO, positive and negative controls was transferred to the assay plate by a pintool work station. The plates were incubated at 37 C for 40 hours. The luminescence intensity were measured at 0h, 8h, 16h, 24h, 32h and 40h time points using ViewLux plate reader during compound treatment.
Potency means the concentration at half of the fitted maximal effect.

Row | SMILES | Potency
1 | O=CC(Br)(Br)Br | 43.5 µM (active)
2 | CC(C)(C)c1ccc(CSc2cnn(C(C)(C)C)c(=O)c2Cl)cc1 | inactive
3 | Cn1[nH]nnc1=S | inactive
4 | CCCCCCCCCBr | inactive
5 | O=C(CCCN1CCC2(CC1)C(=O)NCN2c1ccccc1)c1ccc(F)cc1 | inactive
6 | ClC1=C(Cl)C2(Cl)C3C(Cl)C=CC3C1(Cl)C2(Cl)Cl (stereo not given) | inactive
7 | O=[N+]([O-])c1ccc(Oc2ccc(C(F)(F)F)cc2[N+](=O)[O-])cc1 | inactive
8 | CC(=O)OC1(c2ccccc2)CCN(CCc2ccccc2)CC1 | inactive
9 | COc1cccc2c1C(=O)c1c(O)c3c(c(O)c1C2=O)C[C@@](O)(C(=O)CO)CC3OC1CC(N2CCOC(OC)C2)C(O)C(C)O1 (stereo not given in full) | 0.0338 µM (active)
10 | Cc1ccc(C(=O)Cl)cc1 | inactive
11 | c1ccc(OCC2CO2)cc1 (stereo not given) | inactive
12 | CC(C)CCCCCOC(=O)c1ccccc1C(=O)OCCCCCC(C)C | inactive
13 | OC(Cc1ccccc1Cl)(Cn1cncn1)C1(Cl)CC1 (stereo not given) | inactive
14 | COc1ccc([N+](=O)[O-])cc1O | inactive
15 | C[As+](C)(C)CC(=O)[O-] | inactive
16 | N#C/C=C/c1ccccc1 | inactive
17 | CCN | inactive
18 | CCN(CC)C(=S)[S-].CCN(CC)C(=S)[S-].[Zn+2] | 10.9 µM (active)
19 | ClC1=C(Cl)[C@]2(Cl)[C@@H]3[C@@H](Cl)[C@@H](Cl)C[C@@H]3[C@@]1(Cl)C2(Cl)Cl | inactive
20 | N#CNC#N | inactive

Row | SMILES | Potency
21 | Oc1cc(Cl)c(Cl)c(Cl)c1 | inactive
22 | Cc1cc(SCc2sc(-c3ccc(C(F)(F)F)c(F)c3)nc2C)ccc1OCC(=O)O | inactive
23 | Clc1ccc(C(c2ccc(Cl)cc2)C(Cl)(Cl)Cl)cc1 | inactive
24 | CN(CCCC(O)c1cccnc1)N=O (stereo not given) | inactive
25 | CCCCCCCCCCCCCCCC[N+](C)(C)C | 24.5 µM (active) and 21.3 µM (active)
26 | CCCCCCCCCCCCBr | inactive
27 | CCCCCCCCCC[N+](C)(C)CCCCCCCCCC | 7.76 µM (active)
28 | CCC(C)c1cc(C(C)(C)C)cc(-n2nc3ccccc3n2)c1O (stereo not given) | inactive
29 | CC1(C)CC/C(=C/c2ccc(Cl)cc2)C1(O)Cn1cncn1 (stereo not given) | inactive
30 | CC1(C)[C@H](C(=O)O[C@H](C#N)c2cccc(Oc3ccccc3)c2)[C@@H]1/C=C(\Cl)C(F)(F)F | inactive
31 | [Hg+2].[I-].[I-] | 12.3 µM (active)
32 | CC(C)(C)OO | inactive
33 | Cc1cc(C(C)(C)c2cc(C)c(O)c(C)c2)cc(C)c1O | inactive
34 | CC(C)C1CCC(Cc2ccc(Cl)cc2)C1(O)Cn1cncn1 (stereo not given) | 48.5 µM (active)
35 | FC(F)(F)c1cccc(C2=CCN(CCc3ccc4ccccc4c3)CC2)c1 | inactive
36 | CC(C)OS(C)(=O)=O | inactive
37 | CC(C)N1C(=O)N(c2ccccc2)CSC1=NC(C)(C)C | inactive
38 | CCCCCCCCCCCCCCC(Br)C(=O)O (stereo not given) | inactive
39 | COc1ccc(OC)c(C=O)c1 | inactive
40 | Oc1cccc(-c2ccccc2)c1 | inactive
